# INS promoter inh = TRM-6 insulin promoter activity inhibition | hit rate 0.9% among 130,000 | TRM-6 cells (human fetal islet line), insulin promoter-eGFP reporter, imaging; reporter expression induced with tamoxifen | inhibition, % at 2 µM;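 active = inhibition above the mean plus 3 SD, with well images judged a real hit on visual review, cut at about 60% in these data, passing the limit was not always enough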
# HUVEC tox IL1B = toxic to HUVEC cells under IL-1B stimulation; HUVEC cell count loss, Hoechst imaging, IL-1B stimulated; cell count reduction, % at 2 µM; hit rate 0.41% among 94,000;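 active = cell count reduction more than 3 SD above the screen-wide mean, cut at about 70% in these data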;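 note: normalized per plate to untreated control cells as the no-loss baseline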
# IL1B NFkB pot = enhances IL-1B driven NFkB nuclear translocation; HUVEC IL-1B NFkB p65 nuclear translocation imaging; hit rate 0.3% among 94,000; AID 819; activation, % at 2 µM;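 active = activation above 40%, about the mean plus 3 SD, also judged a hit on visual image review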;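 note: percent activation is computed from the nuclear over cytoplasmic p65 intensity ratio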
# IL1B NFkB inh = blocks IL-1B driven NFkB nuclear translocation in HUVEC cells. hit rate 0.43% among 94,000. AID 796. inhibition, % at 2 µM. HUVEC IL-1B NFkB p65 nuclear translocation imaging;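 active = inhibition above about 30% together with a positive call from visual inspection of the well image, limit read from the data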;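 note: nuclear over cytoplasmic p65 intensity ratio measured by imaging; 0% = IL-1B stimulated DMSO wells and 100% = unstimulated DMSO wells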
# * marks the source's active call; other numbers are inactive results; . = not tested or not shown. An excerpt weighted towards active compounds, which were near 1.4% of everything screened.
SMILES,INS promoter inh,HUVEC tox IL1B,IL1B NFkB pot,IL1B NFkB inh
COc1ccc(C(c2nnnn2C2CCCC2)N2CCC(C)CC2)cc1 (stereo not given),.,2,-7,6
O=C(COc1ccc(-c2ccccc2)cc1)N1CCN(C(=O)c2cccs2)CC1,26,.,.,.
CC(C)OC(=O)C(C)Oc1ccc(C(=O)NCCc2ccccc2)cc1 (stereo not given),38,23,-14,14
Cc1sc2ncn(CCn3cnc4sc(C)c(C)c4c3=O)c(=O)c2c1C,-438,9,-57,57*
COC(=O)C1=C(C)N(c2ccccc2)C(=S)NC1c1ccccc1C(F)(F)F (stereo not given),9,.,.,.
N#Cc1c(SCC(N)=O)nc2c(c1-c1ccc(OCc3ccccc3)cc1)CCCC2,-12,86*,3,-3
CCCc1ccc(OC(=O)c2ccc(O)cc2Cl)cc1,-50,.,.,.
COc1ccc(CC(=O)NNC(=O)CSc2nnc(Cc3ccc(OC)cc3)n2-c2ccccc2)cc1,71*,.,.,.
Cn1c(=O)c2c(nc(NCC3CCCO3)n2Cc2ccccc2)n(C)c1=O (stereo not given),81*,-27,9,-8
COc1ccc(C(C#N)N2CCOCC2)cc1 (stereo not given),-170,-38,8,-8
Cc1ccc(N2CC(C(=O)NCc3cccs3)CC2=O)cc1C (stereo not given),-19,-17,4,-4
O=C(NC1CCCC1)C(c1ccccc1)N(C(=O)c1ccno1)c1cccnc1 (stereo not given),.,-8,31,-31
CCNc1nc(N)nc(-c2cc(Cl)ccc2O)n1,62*,.,.,.
CCC(C)NC(=O)CSc1nnc(-c2cc(-c3ccc(C)cc3)nc3ccccc23)n1N (stereo not given),-49,0,73*,-73
CCOc1cc(S(=O)(=O)NCCc2cccc(C)c2)c(OCC)cc1-n1cnnn1,-36,17,-35,35*
CCOc1ccc2[nH]c3c(N4CCN(c5ccccn5)CC4)ncnc3c2c1,88*,-30,-8,8
Cc1cc(N2CCN(C(=O)c3ccco3)CC2)n2nc(-c3cccc(F)c3)cc2n1,38,-6,-7,7
CCOCCc1nnc(NC(=O)C(CC)c2ccccc2)s1 (stereo not given),-12,-2,6,-6
CCSCc1nc2ccccn2c1Br,76*,.,.,.
COc1ccccc1-c1cc(C(F)(F)F)nc(S(=O)(=O)CCCC(=O)Nc2cccnc2Cl)n1,73*,.,.,.
CCOc1ccc(-c2cc(CCCC(=O)NCCc3ccccc3)no2)cc1,75*,-10,6,-6
COc1ccc(Cn2c(=S)[nH]c3ccsc3c2=O)cc1,37,.,.,.
Cn1c2c(c(=O)c3ccccc31)CCC(C)(C)O2,23,.,.,.
CC(=O)C1=C(C)OC(N)=C(C#N)C1c1cccnc1 (stereo not given),17,.,.,.
COc1ccc(-n2c(Cc3cccn3C)nnc2SCC(=O)Nc2ccc(C(C)=O)cc2)cc1,.,-16,-15,15
SMILES,INS promoter inh,HUVEC tox IL1B,IL1B NFkB pot,IL1B NFkB inh
O=C(NC1(C(F)(F)F)C(=O)Nc2c1c(=O)[nH]c(=O)n2Cc1ccccc1)c1ccc(Cl)cc1 (stereo not given),43,-14,-32,32*
CC(C)C(=O)Nc1ccc(NC(=O)c2cc3ccccc3o2)cc1,28,1,16,-16
COCC(C)n1c(C)cc(C(=O)COC(=O)c2oc3ccccc3c2C)c1C (stereo not given),33,-44,7,-7
CCC12CCCN3CCC4(C(=C(C(=O)OC)C1)Nc1ccccc14)C32 (stereo not given),-82,-14,9,-9
Cc1ccc(NC(=O)c2ccccc2NS(=O)(=O)c2ccc(Cl)s2)cc1S(=O)(=O)N1CCOCC1,8,.,.,.
COc1ccc(C(c2nnnn2C2CCCCC2)N2CCN(c3ccc(OC)cc3)CC2)cc1 (stereo not given),.,14,57*,-57
Cc1ccc(NC(=O)Cc2nnc(SCC(=O)c3ccc(Br)cc3)n2C)cc1,-11,2,9,-9
COCCNC(=O)CCCn1c(=O)c2cc(OC)c(OC)cc2n(CC(=O)NCCC2=CCCCC2)c1=O,75*,.,.,.
CCC1(CC)NC(=O)N(CC(=O)Nc2sc3c(c2C(N)=O)CCC3)C1=O,36,-11,37,-37
CC1(c2cccs2)CC(c2cccs2)=C(C#N)C(=O)N1 (stereo not given),17,-38,-3,3
CC(C)(C)C(=O)Nc1nnc(CSCc2ccccc2F)s1,-9,-4,-1,1
Cc1cc2cc3c(cc2nc1SCC(=O)N1c2ccccc2CC1C)OCO3 (stereo not given),-431,-18,-1,1
CCOC(=O)c1c(N)nn(C(=O)C(C)C)c1-c1ccc(OC)cc1,79*,-91,-5,5
O=C(CSCc1ccc(F)cc1)N1CCOCC1,-10,11,10,-10
